# From PubChem
# G9a inh = blocks human histone lysine methyltransferase G9a; Q96KQ7; Potency, µM (highest dose often 102 µM), without a hit: at the top dose activity, negative = inhibition, hits mostly inhibitors; actives 8.8% (n = 350,000); G9a H3K9 monomethylation, AlphaScreen, 2 h; note: % is set by controls: 0 for no effect and ±100 for the full control effect; nearly all actives have a fitted effect of over 75% in size
#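 G9a (20 nM) was preincubated 15 min with compound, then reacted 2 h at room temperature with 500 nM biotin-H3K9 peptide and 20 µM SAM. Monomethyl-H3K9 detected by AlphaScreen using anti-H3K9me1 antibody.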
# JMJD2A Tudor = JMJD2A Tudor domain (human) inhibition; O75164; AlphaScreen JMJD2A-Tudor / H3K4me3 peptide binding; Potency, µM (series often up to 114 µM), inactives show top-dose activity change, negative = inhibition, usual class: inhibitors; actives 4.4% (n = 390,000); AID 504339; note: % is set by controls: 0 for no effect and ±100 for the full control effect; nearly all actives have a fitted effect of over 50% in size
# BAZ2B block = inhibitors of human BAZ2B bromodomain; Q9UIF8; AlphaScreen BAZ2B-H3K14Ac peptide displacement; Potency, µM (series often up to 114 µM), without a hit: at the highest dose activity change, negative = inhibition, actives largely listed as inhibitors; actives 4.4% (n = 360,000); AID 504333; note: % is set by controls: 0 for no effect and ±100 for the full control effect; nearly all actives have a fitted effect of over 60% in size
#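 Compounds, titrated to a top concentration of 110 uM, were incubated 30 min at room temperature with preformed BAZ2B/acetyl-K14 H3 peptide complex (50 nM each). Proximity signal was measured by AlphaScreen after 20 min with beads.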
# HP1b binding inh = blocks HP1-beta chromodomain binding to methylated histone tails; P83916; AlphaScreen HP1-beta / biotin-H3K9me3 peptide binding; Potency, µM (highest dose often 114 µM), inactives show top-dose activity change, negative = inhibition, most hits filed as inhibitors; actives 0.56% (n = 390,000); note: nearly all actives have a fitted effect of over 70% in size
#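 HP1-beta protein (50 nM final) preincubated 30 min at room temperature with biotinylated H3(1-18)K9me3 peptide (50 nM) in PBS pH 7.4, 0.01% Tween-20, then compound added for 30 min. AlphaScreen streptavidin donor/nickel chelate acceptor beads (10 ug/mL final), 30 min dark, luminescence read.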
# PLK1 PBD inh = blocks phosphopeptide binding to human PLK1 polo-box domain | P53350 | Plk1 PBD binding of FITC phosphopeptide, fluorescence polarization | Potency, µM, without a hit: max response, negative = inhibition, actives largely listed as inhibitors | actives 2.8% (n = 360,000); note: series mostly up to about 57 µM; % is set by controls: 0 for no effect and ±100 for the full control effect; nearly all actives have a fitted effect of over 65% in size
# Target sequence (P53350 whole entry, looked up, the tested form may be a part): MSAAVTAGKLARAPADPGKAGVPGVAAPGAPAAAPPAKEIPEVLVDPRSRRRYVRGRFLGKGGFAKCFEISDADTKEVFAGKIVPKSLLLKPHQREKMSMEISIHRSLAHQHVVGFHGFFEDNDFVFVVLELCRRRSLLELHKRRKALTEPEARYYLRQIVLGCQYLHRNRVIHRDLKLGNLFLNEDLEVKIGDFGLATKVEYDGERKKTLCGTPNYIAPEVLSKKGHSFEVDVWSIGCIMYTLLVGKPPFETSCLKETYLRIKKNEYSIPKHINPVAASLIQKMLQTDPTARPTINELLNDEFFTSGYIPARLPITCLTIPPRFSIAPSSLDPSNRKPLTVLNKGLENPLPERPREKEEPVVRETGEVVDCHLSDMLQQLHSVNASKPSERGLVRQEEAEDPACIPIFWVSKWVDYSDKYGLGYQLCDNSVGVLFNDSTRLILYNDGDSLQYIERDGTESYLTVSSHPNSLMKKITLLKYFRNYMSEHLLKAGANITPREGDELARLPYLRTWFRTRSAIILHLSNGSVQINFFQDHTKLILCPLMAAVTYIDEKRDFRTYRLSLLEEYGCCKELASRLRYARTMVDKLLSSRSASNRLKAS
# ALOX12 inh = blocks human arachidonate 12S-lipoxygenase | actives 1.1% (n = 580,000) | P18054 | Potency, µM (titrated, usually from 108 µM), for the others: at the highest dose activity change, negative = inhibition, most hits filed as inhibitors | purified 12hLO, xylenol orange hydroperoxide absorbance; note: % is set by controls: 0 for no effect and ±100 for the full control effect
#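 Purified human 12hLO (150 nM final) in 25 mM Hepes, 0.01% Triton X-100, pH 7.0 was preincubated 15 min at room temperature with compound. Then 40 uM arachidonic acid was added, 30 min. Hydroperoxide was read by Fe-XO absorbance ratio 573/405 nm.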
# Active calls of the source: *; i = inactive; ? = inconclusive; · = no result given; [ ] = another dose, or the depositor's remark. Compounds with a hit are over-represented: about 9% of the library has one in this group of screens. Calls come from the whole dose curve; as a rule, active = well fitted curve in the direction sought with a large enough effect; inconclusive = small, poorly fitted or top-dose-only effect, or another doubt; inactive = no such curve, though single readings can be large; an effect the other way counts as inactive or inconclusive. Potency is the fitted concentration of half-maximal effect.
SMILES,G9a inh,JMJD2A Tudor,BAZ2B block,HP1b binding inh,PLK1 PBD inh,ALOX12 inh
Cc1ccc(Cn2c(SCC(=O)Nc3cccc(C)n3)nc3c2c(=O)n(C)c(=O)n3C)cc1,-7%[12.7 µM],·,-7%,·,·,·
O=C(NCCCc1nc2ccccc2n1CCCCOc1ccccc1)C1CCCCC1,·,-19%[57.1 µM],·,16%[57 µM],·,·
CC(C)C[C@@H](CNCC(=O)[C@H](Cc1c[nH]c2ccccc12)NC(=O)c1[nH]cnc1C(=O)N[C@H](CN)CC(C)C)NC(=O)c1nc[nH]c1C(=O)N[C@@H](CC(=O)O)C(=O)O,·,40µM*,·,?,-8%,?
CC(C)N(C(=O)Nc1ccc2nsnc2c1)C(C)C,·,79µM*,-1%,-14%,13µM*,?
Cc1ccc(-n2nc3c(c2NC(=O)c2c(-c4ccccc4Cl)noc2C)CSC3)cc1,45µM*,-24%,0%,18%,-10%,·
Cc1nc2c(C)cccn2c1/C(O)=C1\C(=O)C(=O)N(CCN(C)C)C1c1ccco1 (configuration not stated),-45%,22µM*,0%,17%,-5%,-11%
CN1C(C(=O)NCc2cccc(C(F)(F)F)c2)CC2Cn3c(nc4ccccc43)C21 (configuration not stated),1%[59 µM],-17%,-4%,8%,-8%,3%
COc1ccc(N(CC(=O)Nc2nccs2)S(=O)(=O)c2c(C)nn(C)c2C)cc1,-7%,-15%,-9%,29%,-15%,?
CN1CCN(C(=O)CCN2C(=O)/C(=C\c3ccc(Cl)cc3)SC2=S)CC1,-11%,-28%,-34%,11%,-19%,·
COc1cc(-c2cc(C(=O)Nc3cc(S(=O)(=O)N4CCOCC4)ccc3O)c3ccccc3n2)cc(OC)c1OC,·,-24%,·,?,17µM*,?
Cc1ccc(Cn2c(=S)[nH]c3ccc(N4CCOCC4)cc3c2=O)o1,?,22µM*,?,?,21µM*,-29%
Cc1ccccc1Nc1scc(-c2ccc(Cl)cc2)[n+]1-c1ccccc1C,20µM*,?,7.9µM*,?,?,-7%
CN(C)C(=O)c1ccc(NC(=O)Cn2nc(-c3ccccc3)c3ccccc3c2=O)cc1,7%[59 µM],4%,5%,27%,·,-4%
CC(C)CNC(=O)CCCSc1nc2ccccc2[nH]1,-5%,-12%,-3%,37%,1%,-2%
COC(=O)C1=C(C)N(Cc2ccccc2)C(=NCCc2c[nH]c3ccccc23)N[C@H]1c1cccc(F)c1,·,?,·,-5%,-3%,?
Cc1nccn1S(=O)(=O)c1cc([N+](=O)[O-])ccc1Cl,-8%[59 µM],-35%,-22%,46%,?,-19%
CC1CCN(c2nc(Cl)nc(Nc3ccc([N+](=O)[O-])cc3)n2)CC1,45µM*,?,?,-17%,-3%,-29%
CN1CCN(C(=O)/C(=C/c2cccnc2)NC(=O)c2cccc(Br)c2)CC1,12%,3%,4%,51%,-3%,-15%
O=C(O)c1ccc(N2C(=O)/C(=C/C=C/c3ccccc3)SC2=S)cc1,45µM*,?,?,-14%,27µM*,-29%
O=C(NNc1ccccc1)Nc1cc(Cl)ccc1Cl,·,?,·,50µM*,-8%,?
O=C(/C=C/c1cccc(O)c1)c1ccc(F)cc1,·,·,·,·,·,45µM*
S=C(Nc1cccnc1)NC1CC2CCC1C2 (configuration not stated),·,-6%,71µM*,49%,-2%,-10%
COc1ccc(C2c3cc(OC)c(OC)cc3CC(=O)N2c2ccc(C)c(F)c2)cc1 (configuration not stated),?,?,-35%,11%,·,-11%
